This is a sample that favours compounds with a hit; in the whole collection about 3.3% have one here.
Calb FLC: C. albicans growth modulation with fluconazole; C. albicans CaCi-2 (fluconazole-resistant clinical isolate) + fluconazole, Alamar Blue growth, 48 h; growth inhibition, % (no concentration beside the values); 0.57% of 300,000 active;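 active = growth inhibition above about 58% in most replicates, limit read from the data, passing the limit was not always enough; inconclusive = exactly half the replicates above a set limit; inactive = most replicates below a set limit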;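 note: all wells also contain fluconazole at 8 µg/ml as a sub-toxic cotreatment; 0% = median of DMSO wells and 100% = median of geldanamycin control wells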
Efflux pump inh: antifungal efflux pump inhibition, Nile Red retention. S. cerevisiae Candida pump triplex. inhibition, % at 10 µM. 0.44% of 330,000 active. AID 485275;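 active = plate passing quality check with inhibition over a set limit, or well fluorescence over plate mean plus 4 SD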;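 note: Nile Red retained in pooled yeast measured as flow cytometry median fluorescence; 0% = buffer negative control and 100% = Enniatin B positive control; higher means more Nile Red kept so more efflux inhibition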
KCC2 mod: modulates chloride dependent transport by human KCC2; 2.2% of 190,000 active; AID 1456; B-score of Tl+ flux slope (higher = more flux/activation; lower = inhibition) at 10 µM; KCC2 cells, thallium flux FluoZin-2 fluorescence;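 active = thallium flux slope and its plate-corrected score both differing from the plate sample mean at a set confidence after two filtering rounds, in either direction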;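 note: slope of fluorescence scaled to starting intensity during 10 to 20 s after thallium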
Cardio protect: protects H9c2 cardiomyocytes from peroxide injury. protection from H2O2 cell death, % at 20 µM. H2O2 injury protection, ATPLite, 2 h. 0.63% of 360,000 active;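 active = compounds giving at least 50% protection of heart cells from peroxide-induced death in the single-dose screen, raw or plate-pattern-corrected value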;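 note: 0% = DMSO wells with peroxide and 100% = DMSO wells without peroxide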
PHOSPHO1 block: inhibitors of human PHOSPHO1 phosphatase; Q8TCT1; recombinant PHOSPHO1, absorbance phosphatase assay; inhibition, % at 13.3 µM; 1.1% of 290,000 active; in the data active = inhibition above about 60%
Target sequence (Q8TCT1 whole entry, looked up): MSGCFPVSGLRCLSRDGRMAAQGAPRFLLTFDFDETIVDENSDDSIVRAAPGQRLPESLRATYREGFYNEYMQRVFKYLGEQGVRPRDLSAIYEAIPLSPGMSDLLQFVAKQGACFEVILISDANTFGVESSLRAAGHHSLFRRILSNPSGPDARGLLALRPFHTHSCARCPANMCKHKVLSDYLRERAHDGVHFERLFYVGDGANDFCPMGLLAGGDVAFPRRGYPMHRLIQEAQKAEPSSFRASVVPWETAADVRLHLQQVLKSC
Starred values were filed as active, the others as inactive; ? = inconclusive; . = not tested or not shown.

SMILES | Calb FLC | Efflux pump inh | KCC2 mod | Cardio protect | PHOSPHO1 block
COc1cccc(-c2cnc3c(NC(C)=O)cc(-c4cc(OC)c(OC)c(OC)c4)cn23)c1 | . | . | . | 57* | .
CN(c1ccccc1)c1ccc(/C=C(/CCC(=O)O)c2nc3ccccc3s2)cc1[N+](=O)[O-] | . | . | . | -4 | .
C[N+]1(CCCCCCC(=O)/C=N/O)CCCCCC1 | -4 | 0 | . | -2 | 82*
CCOC(=O)C1CCN(c2cc3c(cc2NC(=O)c2ccc(F)cc2)n(C)c(=O)n3C)CC1 | 13 | 0 | . | 81* | -14
COc1cc([C@@H]2c3cc4c(cc3[C@H](O)[C@H]3COC(=O)[C@H]23)OCO4)cc(OC)c1OC | . | 0 | -0.046 | 6 | 28
CC1(c2ccccc2Cl)NC(=O)N(CC(=O)Nc2ccc(N3CCCCC3)cc2)C1=O (configuration not stated) | -4 | 0 | . | 0 | .
COc1ccccc1C(=O)NC(=O)COC(=O)c1cccc(OC(F)F)c1 | 8 | 0 | . | 11 | .
CN1CCN(C(=O)c2ccc(CNS(=O)(=O)c3ccc(F)c(Cl)c3)cc2)CC1 | -6 | 4 | . | 5 | 22
CN(Cc1ccccc1)C(=O)CCn1c(=O)oc2ccccc21 | -1 | 0 | 0.93 | -2 | -3
CCCCn1c(N)c(Br)c(=O)[nH]c1=O | 0 | 0 | 1.2 | 55* | 34
O=C(Nc1nnc(-c2ccco2)o1)c1ccc2ccccc2c1 | -14 | 0 | 38* | 64* | -11
CCc1cc(-c2n[nH]c(=S)n2-c2ccccc2C)cs1 | 75 | -1 | 1.7 | 2 | 86*
COc1ccc(-c2cc(-c3n[nH]c(=S)n3-c3cccc4ccccc34)[nH]n2)cc1 | 54 | 0 | -0.77 | -12 | -10
C=CCn1c(-c2cc3c(s2)CCC(CC)C3)n[nH]c1=S (configuration not stated) | -10 | 0 | 4.1 | -18 | -36
COc1cccc(C2CC(=O)N3CN(c4ccccc4F)CSC3=C2C#N)c1 (configuration not stated) | 2 | 0 | . | 1 | 29
COc1ccc(OCC(=O)NC(=S)Nc2ccc(N3CCOCC3)c(Cl)c2)cc1 | -7 | 0 | 36* | -8 | 21
Cc1cccc(-c2n[nH]c(=S)n2Cc2ccccc2)c1 | 3 | 0 | 2.3 | -3 | 3
Fc1ccccc1-c1nc(-c2ccc(-c3nn[nH]n3)cc2)no1 | . | 0 | . | 1 | .
COc1cc(NC(=O)c2cc3nc(-c4ccccc4)cc(-c4ccccc4)n3n2)cc(OC)c1OC | -4 | 0 | . | 80* | 23
CCOc1ccc(Nc2ccc(N)c(S(=O)(=O)O)c2)cc1 | . | . | . | -5 | .
COC(=O)c1cc2occc2n1Cc1ccc(Cl)cc1 | -23 | 0 | 1.3 | -13 | 64*
O=c1cc(CSc2ccc(Cl)cc2)nc(-c2ccccn2)[nH]1 | 112* | 0 | . | 39 | .
Cc1cc(C(=O)COc2ccccc2C(N)=O)c(C)n1C | -5 | 0 | 0.32 | 52* | 24
CN(C(=O)c1ccc(NC(=O)Cc2cccc(NC(=O)C3CCN(C(=O)c4ccccc4)CC3)c2)cc1)C1CCCC1 | . | 0 | . | -2 | .
O=P(CCCCCCCCCP(=O)(c1ccccc1)c1ccccc1)(c1ccccc1)c1ccccc1 | 4 | 0 | -3* | -13 | 13
SMILES | Calb FLC | Efflux pump inh | KCC2 mod | Cardio protect | PHOSPHO1 block
CC(C)OCCCNC(=O)CCC(=O)NNc1nc2ccccc2c2nc(-c3ccccc3)nn12 | -5 | 0 | 1.6 | 84* | -2
C[N+]1(CC(=O)OCCCc2ccccc2)CCOCC1 | -4 | 0 | 0.58 | 3 | -59
CC(=O)Oc1cccc(N2C(=O)c3ccc(C(=O)Nc4cccnc4)cc3C2=O)c1 | 6 | 0 | 2.8 | -6 | -12
O=C(N/N=C/C1=C(N2CCOCC2)C(=C\c2ccccc2)/CC1)Nc1ccccc1 | -5 | 0 | -0.89 | 0 | 5
Cc1cc(=O)oc2cc(OCC(=O)Nc3nnc(CC(C)C)s3)ccc12 | 25 | 0 | 0.68 | 6 | -4
Cc1ccc(CCCOC(=O)C[N+]2(C)CCOCC2)cc1 | -9 | 0 | 0.35 | -9 | 89*
COc1c(F)cccc1C1=CC(=O)C[C@H](c2ccc(F)cc2)C1 | . | . | . | -17 | .
O=C(NCCc1ccccc1)c1ccc2c(c1)S(=O)(=O)N=C1CCCCCN12 | . | 0 | . | -2 | .
C=C(NC(=O)C(=C)NC(=O)c1csc(C2=NC3c4csc(n4)C4NC(=O)c5csc(n5)C([C@@](C)(O)C(C)O)NC(=O)C5CSC(=N5)/C(=C\C)NC(=O)C(C(C)O)NC(=O)c5csc(n5)[C@]3(CC2)NC(=O)C(C)NC(=O)C(=C)NC(=O)C(C)NC(=O)C(C(C)CC)NC2C=Cc3c(C(C)O)cc(nc3C2O)C(=O)OC4C)n1)C(N)=O (some centres not stated) | . | 1.1* | . | . | .
N#CCCn1c(SCC(=O)NCc2ccco2)nc2ccccc21 | 11 | 0 | 0.33 | 3 | 30
Cn1c(CNC(=O)c2ccco2)nnc1SCC(=O)Nc1cccc(Br)c1 | -11 | 0 | . | -4 | 93*
CC1(C)C2CCC1(CS(=O)(=O)N1CCC(C(N)=O)CC1)C(=O)C2 (configuration not stated) | -2 | 0 | . | 4 | 32
Oc1ccc2oc3c(c2c1C=NCc1ccncc1)CCCC3 | 22 | 0 | -0.53 | 67* | 0
O=C(COc1ccccc1Cl)NNC(=O)Cn1[nH]c(=O)c2ccccc2c1=O | . | 0 | . | 92* | .
CN(c1ccc(C(=O)Nc2cccnc2)cc1)S(=O)(=O)c1ccc(Cl)cc1 | 1 | 0 | . | 3 | 63*
COc1cc(/C=N/NC(=O)c2cnn3c(C)cc(-c4ccccc4)nc23)ccc1O | 12 | 0 | -2.1 | 76* | 47
COCCCNC(=O)C1C2C=CC3(CN(Cc4ccc(C)cc4)C(=O)C13)O2 (configuration not stated) | 11 | 0 | 0.2 | 8 | 60*
CCn1c(CSc2nc3ccccc3s2)n[nH]c1=S | 0 | 0 | 0.25 | 1 | 96*
CCOC(=O)c1ccccc1N/C=C1\CCCC1=O | -2 | 0 | . | -1 | 94*
COc1cccc2c(SCC(=O)N/N=C/c3ccc(O)cc3O)cc(C)nc12 | -3 | . | -0.63 | 81* | 36
O=C(COC(=O)c1cc[n+]([O-])cc1)Nc1cccc(Br)c1 | . | . | . | 2 | .
CCCCCCCCCCn1c2c(c(=N)c3c1CCC3)CCC2 | 107* | 0 | 0.59 | -21 | 30
Cc1ccc(NC(=S)NNC(=O)CCn2cc(C)cn2)cc1 | -6 | 0 | -0.41 | -2 | 69*
FC(F)(F)c1n[nH]c(=S)n1/N=C/c1ccco1 | 5 | 0 | -1.9 | -1 | 7
Cc1ccc(S(=O)(=O)CNC(=O)c2ccccc2)cc1 | 2 | 0 | . | 6 | 35
CCOc1cc(OCC)cc(C(=O)Nc2cccnc2)c1 | -1 | 0 | -0.62 | 2 | -2
CN(C(=O)CSc1nc2sc3c(c2c(=O)n1C)CCC3)C1CCS(=O)(=O)C1 (configuration not stated) | . | 0 | . | -11 | .
O=C(OCCCOC(=O)c1cc[n+]([O-])cc1)c1cc[n+]([O-])cc1 | 0 | 0 | . | 11 | 62*
Cc1cccc(OCc2n[nH]c(=S)n2C2CCCCC2)c1 | -3 | 0 | -0.06 | -5 | 6

Screening data from PubChem.
